The nature of test [1]: antimalarial activity against Dd2 strain (AID 2302;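 active = growth inhibition above 50% at the single 2 µM test dose, taken to imply half-maximal potency below 2 µM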;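 note: 0% = DMSO untreated growth and 100% = chloroquine plus artemisinin killed control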). The note with it: P. falciparum Dd2 in RBCs, LDH growth readout, 72 h; at 2 µM; active compounds read high.
A short description of test [2]: HepG2 cytotoxicity, primary screen, cytotoxicity control for P. falciparum antimalarial project, cell-based, ATP luminescence (AID 2303;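 active = inhibition above 50%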;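 note: 0% = DMSO wells and 100% = digitonin-killed cells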). As to conditions: HepG2 viability, 24-48 h, at 10 µM, active compounds read high.
The target of test [3] is L-lactate dehydrogenase (Plasmodium falciparum (isolate CDC / Honduras)) (UniProt Q27743). In words: PfLDH activity inhibition – cell lysate, 3D7 strain, counter-screen for P. falciparum growth inhibition project (AID 2304).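 Note: 0% = vehicle and 100% = reference inhibitor.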 The note with it: P. falciparum 3D7 crude extract, LDH APAD/NBT absorbance; at 2 µM; active compounds read high.
L-lactate dehydrogenase (Plasmodium falciparum (isolate CDC / Honduras)), sequence (Q27743 whole entry, looked up): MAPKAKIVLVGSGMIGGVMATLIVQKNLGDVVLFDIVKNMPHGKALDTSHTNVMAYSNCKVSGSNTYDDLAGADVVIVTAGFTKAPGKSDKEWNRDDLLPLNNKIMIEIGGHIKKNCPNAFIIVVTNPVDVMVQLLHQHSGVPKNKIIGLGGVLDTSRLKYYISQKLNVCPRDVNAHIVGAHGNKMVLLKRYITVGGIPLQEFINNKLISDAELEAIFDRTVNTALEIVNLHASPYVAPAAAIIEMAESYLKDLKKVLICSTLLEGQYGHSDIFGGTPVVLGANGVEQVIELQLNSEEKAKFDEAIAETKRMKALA
A short description of test [4]: inhibition of 3D7 malaria parasite growth – strain 3D7 (AID 2306).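 Note: 0% = DMSO wells and 100% = chloroquine plus artemisinin control wells.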 As to conditions: P. falciparum 3D7 erythrocytic growth, LDH absorbance, 72 h; at 2 µM; active compounds read high.
Test [5] concerns the target Calcium-dependent protein kinase 1 (Plasmodium falciparum (isolate 3D7)) (UniProt P62344). In words: PfCDPK1 kinase inhibitors, biochemical, TCAMS library (AID 1159585; cut-off not given, nearly all actives have IC50 up to about 0.98 µM;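 note: inhibitors leave more ATP so luminescence rises with inhibition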). As to conditions: recombinant PfCDPK1, Kinase-Glo ATP depletion luminescence.
In test [6] the target is Plasmodium falciparum protein kinase 6 (PK6, PF3D7_1337100) (UniProt Q8IDW1). In words: PfPK6 kinase inhibitors, biochemical, TCAMS library (AID 1159586). As to conditions: recombinant PfPK6, Kinase-Glo ATP depletion luminescence.
Plasmodium falciparum protein kinase 6 (PK6, PF3D7_1337100), sequence (Q8IDW1 1-305): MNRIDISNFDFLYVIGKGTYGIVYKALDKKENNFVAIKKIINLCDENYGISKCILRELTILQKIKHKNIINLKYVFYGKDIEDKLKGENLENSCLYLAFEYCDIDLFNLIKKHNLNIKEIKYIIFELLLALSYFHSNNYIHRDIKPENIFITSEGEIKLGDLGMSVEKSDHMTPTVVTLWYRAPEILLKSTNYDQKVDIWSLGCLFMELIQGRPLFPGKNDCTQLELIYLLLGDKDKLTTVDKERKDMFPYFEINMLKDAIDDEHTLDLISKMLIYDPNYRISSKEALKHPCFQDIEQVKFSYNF
Test [7] deals with Protein kinase 7 (PK7), Plasmodium falciparum 3D7 (PF3D7_0213400) (UniProt Q7YTF7). The test can be described thus: inhibition of Plasmodium PK7 catalytic activity – biochemical, TCAMS antimalarial set, Kinase-Glo luminescence (AID 1159587). The note with it: recombinant PfPK7, Kinase-Glo ATP depletion luminescence.
Protein kinase 7 (PK7), Plasmodium falciparum 3D7 (PF3D7_0213400), sequence (Q7YTF7 1-343): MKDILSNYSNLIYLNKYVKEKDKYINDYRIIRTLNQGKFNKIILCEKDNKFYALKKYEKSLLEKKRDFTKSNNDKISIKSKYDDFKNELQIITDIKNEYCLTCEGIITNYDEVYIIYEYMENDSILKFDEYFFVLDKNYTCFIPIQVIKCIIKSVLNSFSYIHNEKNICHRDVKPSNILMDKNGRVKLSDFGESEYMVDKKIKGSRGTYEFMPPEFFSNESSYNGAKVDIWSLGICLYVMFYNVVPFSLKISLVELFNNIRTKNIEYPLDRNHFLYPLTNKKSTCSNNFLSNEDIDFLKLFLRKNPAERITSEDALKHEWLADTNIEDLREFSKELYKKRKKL
Test [8] concerns the target Calcium-dependent protein kinase 4 (Plasmodium falciparum (isolate 3D7)) (UniProt Q8IBS5). The test can be described thus: PfCDPK4 kinase inhibitors, biochemical, TCAMS library (AID 1159588; cut-off not given, nearly all actives have IC50 up to about 0.91 µM). The note with it: recombinant PfCDPK4, Kinase-Glo ATP depletion luminescence.

A number with no mark means an inactive call. For some of these results: Potency and affinity values are given separately. Calls of active or inactive are those of the source. Unless noted, the rule behind the calls is not given here.

Calcium-dependent protein kinase 1 (Plasmodium falciparum (isolate 3D7)), sequence (P62344 whole entry, looked up): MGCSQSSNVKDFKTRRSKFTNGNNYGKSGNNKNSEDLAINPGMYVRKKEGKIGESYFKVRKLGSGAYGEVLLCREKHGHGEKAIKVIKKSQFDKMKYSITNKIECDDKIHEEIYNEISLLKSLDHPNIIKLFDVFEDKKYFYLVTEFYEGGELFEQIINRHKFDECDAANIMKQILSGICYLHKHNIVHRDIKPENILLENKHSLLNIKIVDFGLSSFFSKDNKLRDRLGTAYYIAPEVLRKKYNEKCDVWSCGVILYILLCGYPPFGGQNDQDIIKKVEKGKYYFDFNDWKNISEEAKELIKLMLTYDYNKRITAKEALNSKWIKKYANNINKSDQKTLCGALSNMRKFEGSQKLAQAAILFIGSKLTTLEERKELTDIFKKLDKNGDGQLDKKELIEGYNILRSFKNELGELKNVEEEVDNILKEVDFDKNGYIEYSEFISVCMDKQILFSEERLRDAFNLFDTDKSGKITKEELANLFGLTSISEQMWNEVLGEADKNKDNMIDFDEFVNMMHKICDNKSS
Calcium-dependent protein kinase 4 (Plasmodium falciparum (isolate 3D7)), sequence (Q8IBS5 whole entry, looked up): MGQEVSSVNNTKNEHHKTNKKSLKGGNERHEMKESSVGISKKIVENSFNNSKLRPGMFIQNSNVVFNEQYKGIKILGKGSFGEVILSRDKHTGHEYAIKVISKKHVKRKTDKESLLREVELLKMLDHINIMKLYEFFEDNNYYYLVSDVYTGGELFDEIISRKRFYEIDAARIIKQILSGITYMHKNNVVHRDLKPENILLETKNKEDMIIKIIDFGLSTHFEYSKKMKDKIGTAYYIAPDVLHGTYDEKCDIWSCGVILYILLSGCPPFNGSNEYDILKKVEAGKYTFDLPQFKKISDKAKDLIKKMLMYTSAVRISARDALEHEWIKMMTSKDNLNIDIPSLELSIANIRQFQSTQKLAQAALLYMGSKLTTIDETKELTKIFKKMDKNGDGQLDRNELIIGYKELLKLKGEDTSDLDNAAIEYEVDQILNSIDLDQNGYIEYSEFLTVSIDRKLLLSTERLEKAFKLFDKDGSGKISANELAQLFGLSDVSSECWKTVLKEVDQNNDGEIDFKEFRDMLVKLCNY

Consider `CN1CCN(c2ccnc3cc4c(cc23)N(Cc2ccccc2)CC4)CC1`, for which the growth inhibition is 27% in test [1] and 94% (active) in test [4]. Also, the inhibition in test [2] was -2%; in test [3], -3%. The outcome in test [5], in test [6], in test [7] and in test [8] was inactive.

Take `COc1ccc(NC(=O)c2ccc(NC(=O)c3ccc(Cl)cc3)cc2)cc1N1CCN(C)CC1`: the growth inhibition in test [1] is 40%; in test [4], 98% (active). Also, the inhibition is 23% in test [2] and -8% in test [3]. The result in test [5], in test [6], in test [7] and in test [8] was inactive.

As for `O=C(Nc1ccsc1)Nc1cccc(-c2ccc(-c3nc4ccc(C(F)(F)F)cc4[nH]3)cc2)c1`, the growth inhibition was 36% in test [1] and 99% (active) in test [4]. The inhibition in test [2] was 45%; in test [3], -2%. Moreover, the outcome in test [5], in test [6], in test [7] and in test [8] was inactive.

For the molecule `CCN(CC)c1ccccc1CNC(=O)c1cc(Cl)c(N)cc1OC`, the growth inhibition in test [1] is 94% (active); in test [4], 97% (active). Besides, the inhibition in test [2] was 6%; in test [3], -1%. For the same molecule, the outcome in test [5], in test [6], in test [7] and in test [8] was inactive.

`CCc1cn2c3c(cc(C(=O)N[C@@H](Cc4ccccc4)[C@H](O)CNC(C)(C)c4cccc(OC)c4)cc13)N(C)S(=O)(=O)C2`: the growth inhibition in test [1] is 99% (active); in test [4], 98% (active). In addition, the results for the inhibition in test [2] and in test [3] were 27% and -5%, respectively. Moreover, the result in test [5], in test [6], in test [7] and in test [8] was inactive.

For the molecule `COc1ccc(CNCCc2cccs2)cc1-c1ccc(S(=O)(=O)NCCN2CCCC2)s1`, the growth inhibition is 21% in test [1] and 99% (active) in test [4]. The inhibition in test [2] was 41%; in test [3], 2%. Moreover, the outcome in test [5], in test [6], in test [7] and in test [8] was inactive.

As to `O=C(Nc1cccc(OCCN2CCCC2)c1)Nc1ccc(Cl)c(Cl)c1`, the growth inhibition in test [1] was 22%; in test [4], 98% (active). Also, the inhibition in test [2] was 3%; in test [3], -5%. The outcome in test [5], in test [6], in test [7] and in test [8] was inactive.

As to `COc1ccc(CC(=O)NC(CCN2CCC3(CCc4ccccc43)CC2)c2ccc(Cl)c(Cl)c2)cc1` (stereo not given), the growth inhibition in test [1] is 75% (active); in test [4], 90% (active). The inhibition in test [2] was 28%; in test [3] it was -1%. For the same molecule, the outcome in test [5], in test [6], in test [7] and in test [8] was inactive.

For the molecule `N#Cc1ccc2c(c1)CN(CCCCNC(=O)c1ccc(-c3ccccc3)cc1)CC2`, the values for the growth inhibition in test [1] and in test [4] were 10% and 96% (active), respectively. Moreover, the inhibition was -9% in test [2] and -1% in test [3]. For the same molecule, the result in test [5], in test [6], in test [7] and in test [8] was inactive.

On to `Cc1ccc(F)cc1S(=O)(=O)NCC(C)c1ccc(NC(=O)Nc2cccc(F)c2)cc1` (stereo not given), for which the values for the growth inhibition in test [1] and in test [4] were 5% and 95% (active), respectively. The inhibition in test [2] is 20%; in test [3], 2%. For the same molecule, the result in test [5], in test [6], in test [7] and in test [8] was inactive.

As for `Cc1ccoc1C(=O)Nc1cccc(-c2cccc(-c3nc4c(C)cccc4[nH]3)c2)c1`, the growth inhibition in test [1] was 79% (active); in test [4], 101% (active). In addition, the inhibition in test [2] was 17%; in test [3], -3%. Moreover, the result in test [5], in test [6], in test [7] and in test [8] was inactive.

For `O=C(CCCCCNC(=O)c1ccc(O)c(-c2ccc(Cl)c(Cl)c2)c1)NCCN1CCCC1`, the results for the growth inhibition in test [1] and in test [4] were 2% and 90% (active), respectively. The inhibition in test [2] was -6%; in test [3], -2%. Further, the result in test [5], in test [6], in test [7] and in test [8] was inactive.

With `Cc1cccc2[nH]c(-c3ccc(-c4cccc(CNCCCNS(C)(=O)=O)c4)s3)nc12`, the growth inhibition is 19% in test [1] and 99% (active) in test [4]. The values for the inhibition in test [2] and in test [3] were 20% and 2%, respectively. For the same molecule, the outcome in test [5], in test [6], in test [7] and in test [8] was inactive.

Take `COc1ccc(CCNCCCCCCNCCc2ccc(Cl)cc2)c(Cl)c1OC`: the growth inhibition in test [1] was 4%; in test [4], 101% (active). In addition, the figures for the inhibition in test [2] and in test [3] were 88% (active) and 5%, respectively. Moreover, the outcome in test [5], in test [6], in test [7] and in test [8] was inactive.

Take `Cc1nnc2c(NC(=O)NC3CCCC3)cc3cc(-c4ccc(CN(C)C)cc4)ccc3n12`: the growth inhibition in test [1] is 37%; in test [4], 100% (active). Also, the inhibition in test [2] is 100% (active); in test [3], -2%. Also, the result in test [5], in test [6], in test [7] and in test [8] was inactive.

In the case of `O=C(Nc1cccc(-c2cccc(-c3nc4ccc(F)cc4[nH]3)c2)c1)c1cnc[nH]1`, the growth inhibition in test [1] was 87% (active); in test [4], 100% (active). In addition, the inhibition is 13% in test [2] and -1% in test [3]. In addition, the outcome in test [5], in test [6], in test [7] and in test [8] was inactive.

Take `CS(=O)(=O)N1CC2(CCN(CCC(NC(=S)Nc3ccccc3)c3ccc(Cl)c(Cl)c3)CC2)c2ccccc21` (stereo not given): the growth inhibition in test [1] was 80% (active); in test [4] it was 98% (active). Further, the figures for the inhibition in test [2] and in test [3] were 24% and -1%, respectively. Also, the result in test [5], in test [6], in test [7] and in test [8] was inactive.

For the molecule `CCCCc1cc(NCc2ccncc2)nc(Nc2ccc(OC)cc2)n1`, the growth inhibition is 22% in test [1] and 93% (active) in test [4]. Further, the inhibition was 11% in test [2] and 0% in test [3]. In addition, the result in test [5], in test [6], in test [7] and in test [8] was inactive.

For `CC(=O)c1cccc(NC(=O)N2CCCN(CCCCCNC(=O)/C=C/c3ccc(Cl)c(Cl)c3)CC2)c1`, the values for the growth inhibition in test [1] and in test [4] were 0% and 93% (active), respectively. Besides, the values for the inhibition in test [2] and in test [3] were 13% and -5%, respectively. The result in test [5], in test [6], in test [7] and in test [8] was inactive.

`CN(C)CCN(C)Cc1cccc(-c2ccc3c(Nc4ccc(F)cc4Cl)ccnc3c2)c1`: the growth inhibition in test [1] was 100% (active); in test [4] it was 101% (active). Further, the inhibition in test [2] was 53% (active); in test [3], 0%. In addition, the outcome in test [5], in test [6], in test [7] and in test [8] was inactive.

The record behind these values is PubChem BioAssay.
